Results as given in PubChem BioAssay (NCATS).
Records with an inconclusive call do not appear. Activity calls are given as the source filed them. Calls follow the shape of the dose curve; as a rule, active = well fitted curve in the direction sought with a large enough effect; inconclusive = small, poorly fitted or top-dose-only effect, or another doubt; inactive = no such curve, though single readings can be large; an effect the other way counts as inactive or inconclusive. Where a SMILES comes first, the peptide text is derived from it.

What was measured:
[1] = test system: NIH3T3; assay: qHTS assay to identify novel small-molecules to repurpose for Merkel cell carcinoma treatment (AID 1296009); details: MCC and control cell lines, CellTiter-Glo viability, 72 h; at 44.8 µM (top of the series) unless noted; also: nearly all actives have a fitted effect of over 60% in size
Procedure, shortened: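 Dose-response viability screen; 72 hr exposure at 37 degree celsius; CellTiter-Glo added, 10 min room temperature, luminescence read; RLUs scaled between no-cell and DMSO wells.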

[2] = test system: C33A; assay: Primary qHTS to identify gynecologic anti-cancer compounds using libraries of approved drugs and bioactive compounds (AID 1345084); details: Gynecologic cancer cell panel viability, ATPlite luminescence, 48 h; series mostly up to 57.5 µM; also: % is scaled to controls: 0 for no effect and ±100 for the full control effect; nearly all actives have a fitted effect of over 55% in size
Procedure, shortened: (§1)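 Five-concentration response, 48 h; readout is ATP-driven luciferase luminescence.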

[3] = test system: CAOV3; assay: as above; details: Gynecologic cancer cell panel viability, ATPlite luminescence, 48 h; series mostly up to 57.5 µM
Procedure, shortened: as §1

[4] = test system: CASKI; assay: as above; details: Gynecologic cancer cell panel viability, ATPlite luminescence, 48 h; series mostly up to 57.5 µM
Procedure, shortened: as §1

[5] = test system: Es-2; assay: as above; details: Gynecologic cancer cell panel viability, ATPlite luminescence, 48 h; series mostly up to 57.5 µM
Procedure, shortened: as §1

[6] = test system: HeLa; assay: as above; details: Gynecologic cancer cell panel viability, ATPlite luminescence, 48 h; series mostly up to 57.5 µM
Procedure, shortened: as §1

[7] = test system: Hek293T; assay: as above; details: Gynecologic cancer cell panel viability, ATPlite luminescence, 48 h, control line for the selectivity index; series mostly up to 57.5 µM
Procedure, shortened: as §1

[8] = test system: JEG-3; assay: as above; details: Gynecologic cancer cell panel viability, ATPlite luminescence, 48 h; series mostly up to 57.5 µM
Procedure, shortened: as §1

C[C@@H]1O[C@@H](O[C@H]2[C@@H]3C=CO[C@@H](O[C@@H]4O[C@H](CO)[C@@H](O)[C@H](O)[C@H]4O)[C@@H]3[C@@]3(CO)O[C@@H]23)[C@H](OC(=O)/C=C/c2ccc(O)cc2)[C@H](O)[C@H]1O
inactive: outcome [1] inactive [at 17.4 µM] | Potency [2] | Potency [3] | outcome [4] | Potency [5] | Potency [6] | Potency [7] | Potency [8]

Nc1nc2c(nc(Sc3ccc(Cl)cc3)n2[C@@H]2O[C@@H]3COP(=O)(O)O[C@H]3[C@H]2O)c(=O)[nH]1
inactive: outcome [1] | Potency [2] | Potency [3] | outcome [4] | Potency [5] | Potency [6] | Potency [7] | Potency [8]

O=C(OCc1ccccc1O[C@@H]1O[C@H](CO)[C@@H](O)[C@H](O)[C@H]1O)C1(O)C=CCCC1O (stereo partly specified)
inactive: outcome [1] inactive [at 17.4 µM] | Potency [2] | Potency [3] | outcome [4] | Potency [5] | Potency [6] | Potency [7] | Potency [8]

O=C(O)[C@H](Cc1ccccc1)Oc1ccc(-c2ccccc2)cc1
inactive: outcome [1] | Potency [2] | Potency [3] | outcome [4] | Potency [5] | Potency [6] | Potency [7] | Potency [8]

CC(C)=CCC(O)[C@](C)(O)C1[C@H](O)C[C@@]2(C)C3CC=C4C(C[C@H](O)[C@@H](O[C@@H]5O[C@H](CO)[C@@H](O)[C@H](O)[C@H]5O)C4(C)C)[C@]3(C)C(=O)C[C@]12C (stereo partly specified)
inactive: outcome [1] inactive [at 17.4 µM] | Potency [2] | Potency [3] | outcome [4] | Potency [5] | Potency [6] | Potency [7] | Potency [8]

CC1=C2C(=O)C=C(CO)C2[C@H]2OC(=O)[C@H](C)[C@@H]2[C@@H](OC(=O)Cc2ccc(O)cc2)C1 (stereo partly specified)
inactive: outcome [1] inactive [at 17.4 µM] | Potency [2] | Potency [3] | outcome [4] | Potency [5] | Potency [6] | Potency [7] | Potency [8]

CC1=COC(OC2OC(CO)C(O)C(O)C2O)C2C(CO)CC(OC(=O)/C=C/c3ccc(O)cc3)C12 (stereo unspecified)
inactive: outcome [1] inactive [at 17.4 µM] | Potency [2] | Potency [3] | outcome [4] | Potency [5] | Potency [6] | Potency [7] | Potency [8]

Cn1cc(Nc2cnccc2C(=O)O)c2cccnc21
inactive: outcome [1] | Potency [2] | Potency [3] | outcome [4] | Potency [5] | Potency [6] | Potency [7] | Potency [8]

CCNC(=O)OC1CCN(c2nncc3cc(OC)c(OC)cc23)CC1
inactive: outcome [1] | Potency [2] | Potency [3] | outcome [4] | Potency [5] | Potency [6] | Potency [7] | Potency [8]

CCCCCOC(=O)Nc1nc(=O)n(C2O[C@H](C)[C@@H](O)[C@H]2O)cc1F (stereo partly specified)
inactive: outcome [1] | Potency [2] | Potency [3] | outcome [4] | Potency [5] | Potency [6] | Potency [7] | Potency [8]

COc1cc(/C=C/C(=O)O[C@H]2[C@H](O)[C@@H](CO)O[C@@]2(CO)O[C@H]2O[C@H](CO)[C@@H](O)[C@H](O)[C@H]2O)cc(OC)c1O
inactive: outcome [1] inactive [at 17.4 µM] | Potency [2] | Potency [3] | outcome [4] | Potency [5] | Potency [6] | Potency [7] | Potency [8]

CC(C)=CCC[C@](C)(O[C@@H]1O[C@H](CO)[C@@H](O)[C@H](O)[C@H]1O)[C@H]1CC[C@]2(C)[C@@H]1[C@H](O)CC1[C@@]3(C)CC[C@H](O)C(C)(C)C3[C@@H](O[C@@H]3O[C@H](CO)[C@@H](O)[C@H](O)[C@H]3O[C@@H]3O[C@@H](C)[C@H](O)[C@@H](O)[C@H]3O)C[C@]12C (stereo partly specified)
inactive: outcome [1] inactive [at 9.27 µM] | activity change, negative = cytotoxicity [2] -11.8% [at 11.6 µM] | activity change, negative = cytotoxicity [3] -9.95% [at 11.6 µM] | activity change, negative = cytotoxicity [4] -3.66% [at 11.6 µM] | activity change, negative = cytotoxicity [5] 5.12% [at 11.6 µM] | activity change, negative = cytotoxicity [6] 11.5% [at 11.6 µM] | activity change, negative = cytotoxicity [7] -2.65% [at 11.6 µM] | activity change, negative = cytotoxicity [8] -0.108% [at 11.6 µM]

O=C(O)C(Cc1ccccc1)NC(=O)C1CCCN1 (stereo not drawn) (H-Pro-Phe-OH; configuration not given here)
inactive: outcome [1] | Potency [2] | Potency [3] | outcome [4] | Potency [5] | Potency [6] | Potency [7] | Potency [8]

CC1=C2CC(=O)C(C)CC/C=C(\C)CC2(O)OC1=O (stereo unspecified)
inactive: outcome [1] | Potency [2] | Potency [3] | outcome [4] | Potency [5] | Potency [6] | Potency [7] | Potency [8]

CC(=O)O[C@@H]1C(=O)C(C)=C(CCC(C)CC(=O)O)[C@@]2(C)CCCC(C)(C)C12 (stereo partly specified)
inactive: outcome [1] | Potency [2] | Potency [3] | outcome [4] | Potency [5] | Potency [6] | Potency [7] | Potency [8]

C/C=C(\C)C(=O)OC[C@H]1O[C@@H](O[C@H]2[C@@H](O[C@H]3O[C@H](COC(=O)/C(C)=C/C)[C@@H](O)[C@H](O)[C@H]3O[C@@H]3O[C@H](CO)[C@@H](O)[C@H](OC(=O)/C(C)=C/C)[C@H]3O)O[C@H](COC(=O)/C(C)=C/C)[C@@H](O)[C@@H]2O)[C@H](O)[C@@H](O)[C@@H]1O
inactive: outcome [1] inactive [at 9.27 µM] | activity change, negative = cytotoxicity [2] 12.3% [at 11.6 µM] | activity change, negative = cytotoxicity [3] 5.53% [at 11.6 µM] | activity change, negative = cytotoxicity [4] -1.71% [at 11.6 µM] | activity change, negative = cytotoxicity [5] 4.24% [at 11.6 µM] | activity change, negative = cytotoxicity [6] -5.55% [at 11.6 µM] | activity change, negative = cytotoxicity [7] 8.78% [at 11.6 µM] | activity change, negative = cytotoxicity [8] 2.17% [at 11.6 µM]

O=C(/C=C/c1ccc(O)cc1)O[C@@H]1C[C@@](O)(C(=O)O)C[C@@H](O)[C@@H]1O
inactive: outcome [1] | Potency [2] | Potency [3] | outcome [4] | Potency [5] | Potency [6] | Potency [7] | Potency [8]
